# From PubChem BioAssay
# Many of the other results were omitted from the sample, so hits are more common in it than they were.
# ST2 IL33 inh = blocks human ST2 binding to IL-33; Q01638; AlphaLISA ST2-Fc/biotin-IL-33 interaction, 1 h; inhibition, % for hits at 17 µM; 78,000 compounds, 2.3% hits; AID 1259354; in the data active = inhibition above about 30%
# Target sequence (Q01638 whole entry, looked up): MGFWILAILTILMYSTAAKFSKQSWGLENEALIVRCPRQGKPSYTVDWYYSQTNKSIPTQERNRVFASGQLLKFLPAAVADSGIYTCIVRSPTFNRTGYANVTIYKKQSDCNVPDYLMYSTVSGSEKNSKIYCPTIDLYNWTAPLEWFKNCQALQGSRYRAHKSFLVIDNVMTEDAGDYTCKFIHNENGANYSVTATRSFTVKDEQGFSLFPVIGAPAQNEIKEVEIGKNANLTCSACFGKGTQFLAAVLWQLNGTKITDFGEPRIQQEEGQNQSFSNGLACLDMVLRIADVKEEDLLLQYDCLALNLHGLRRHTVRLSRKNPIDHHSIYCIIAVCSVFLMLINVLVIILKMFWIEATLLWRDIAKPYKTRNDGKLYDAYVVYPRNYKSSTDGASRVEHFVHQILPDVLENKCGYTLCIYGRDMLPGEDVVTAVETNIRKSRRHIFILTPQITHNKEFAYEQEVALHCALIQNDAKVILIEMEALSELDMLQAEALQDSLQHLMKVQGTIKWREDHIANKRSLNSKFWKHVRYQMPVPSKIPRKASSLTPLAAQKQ
# * = called active by the depositor; i = inactive; ! = a repeat was not active.
SMILES,ST2 IL33 inh
O=[N+]([O-])c1cc(Br)cc(C=Nc2ccc(Br)cc2)c1O,i
O=C(Nc1ccccc1Br)c1ccc(Cl)c(Cl)c1,i
CN1C[C@@H](NC(=O)c2ccc3c(c2)OCO3)C[C@H]1c1nc(-c2cccnc2)no1,i
COc1ccc(N=Cc2ccc(OCc3ccccc3)cc2)cc1OC,33%*
CCS(=O)(=O)N1CCOC(Cc2cccc(F)c2)C1 (stereo not given),i
O=C(Cc1cccs1)N1CCC(Cc2ccccc2)CC1,i
O=C1C=C(c2cccs2)C[C@H](c2ccccc2)[C@H]1n1nnc([N+](=O)[O-])n1,41%*
COc1ccccc1N1CCN(C(=O)C2c3ccccc3C(=O)N3CCc4ccccc4C23)CC1 (stereo not given),i
CC1CN(S(=O)(=O)c2ccc(Cl)c(C(=O)Nc3ccccc3[N+](=O)[O-])c2)CC(C)O1 (stereo not given),i
Cc1cccc(N2C(=O)SC(Nc3ccccc3C(=O)O)C2=O)c1 (stereo not given),i
CC(C)c1ccc(S(=O)(=O)N=C2C=CC(=O)c3ccccc32)cc1,45%*
COc1ccc([N+](=O)[O-])cc1NC(=O)c1ccoc1C,i
CC(=O)N(CN1C(=O)CCC1=O)CN1C(=O)CCC1=O,i
CCc1nc2sc3c(c2c2nncn12)CCC3,i
COc1ccc(OC)c(N/C=C(\C#N)c2nc(-c3cc4ccccc4oc3=O)cs2)c1,37%*
CCCN(CCC)CCCNC(=O)c1cc2cc3ccc(OC)cc3nc2o1,i
COc1cc([C@H]2C[C@@H](NC(C)=O)C[C@@H](COCc3ccccc3)O2)ccc1F,i
CCOc1ccc(-c2nc3cc(NC(=O)c4ccc(F)cc4)ccc3o2)cc1,i
CC(=O)c1ccc(NC(=O)O[C@@H]2CO[C@H]3[C@@H]2OC[C@@H]3NS(=O)(=O)c2ccc3ccccc3c2)cc1,i
CC(C)c1ccc(/C=C2/SC(=Nc3ccccc3)NC2=O)cc1,37%*
CN1C(=O)C2(CCCN(C(=O)CCn3cnnc3)C2)c2ccccc21 (stereo not given),i
O=C1C2C3CCC(C3)C2C(=O)N1c1ccc(Cl)c(F)c1 (stereo not given),i
Cc1ccc(-c2noc([C@@H]3C[C@H](NS(=O)(=O)c4ccc(C)cc4)CN3C)n2)cc1,i
Cc1nc(-c2ccc(C(N)=O)cc2)cs1,i
Cc1nc(N2CCC(NCC3C4CC5CC(C4)CC3C5)CC2)nc2cc(S(C)(=O)=O)ccc12 (stereo not given),i
SMILES,ST2 IL33 inh
COc1cc(C2Oc3ccccc3C=C2[N+](=O)[O-])ccc1OCc1ccccc1 (stereo not given),46%*
CCn1c2ccccc2c2cc(NS(=O)(=O)c3ccc(OC)cc3)ccc21,i
O=C(CSc1nc2sc3c(c2c(=O)n1-c1ccccc1)CCC3)NCc1ccco1,i
CN(CCc1ccccc1)C1CCCN(C2CCN(Cc3ccco3)CC2)C1 (stereo not given),i
Cc1ccc(Cl)cc1NC(=O)c1ccc([N+](=O)[O-])c(C)c1,i
Cc1ccc2nc(C3CCCN3C(=O)c3cn(Cc4ccc(F)cc4)nn3)[nH]c2c1 (stereo not given),i
O=C(NCc1cccs1)c1ccc(Cl)cc1[N+](=O)[O-],i
COc1ccc(S(=O)(=O)N(CC(=O)Nc2ccc3c(c2)OCO3)c2ccccc2)cc1,i
COc1ccc(NC(=O)c2coc(=O)c3ccccc23)c(OC)c1,i
O=C(Nc1c[nH]c(=O)[nH]c1=O)c1ccc(Oc2ccc(C(=O)Nc3c[nH]c(=O)[nH]c3=O)cc2)cc1,36%*
CCCc1ccc(Oc2cn[nH]c2-c2ccc(O)c(C)c2O)cc1,i
c1ccc(CSc2nnc3sc4ccccc4n23)cc1,i
Cc1cc(C(=O)N2CC=CC2C(C)C)cc(S(N)(=O)=O)c1C (stereo not given),i
O=C(CCn1cnnn1)N1CCC2(CCCN(CCc3ccccc3)C2=O)C1 (stereo not given),i
COc1cccc(CC2CN(C(=O)c3ccc(SC)cc3)CCO2)c1 (stereo not given),i
Cc1ccc(C(=O)NCCC(=O)N2CCc3nc(C)n(C)c(=O)c3CC2)cc1,i
O=C(CC1Sc2ccccc2NC1=O)Nc1ccccc1F (stereo not given),i
O=C(CSc1ccc2nnc(-c3cccnc3)n2n1)N1CCCC(c2ccccc2)CC1 (stereo not given),36%*
COc1ccc(OC)c(-c2c(C#N)c(N)nc(OC)c2C#N)c1,i
CC1=NN(c2ccc(Br)cc2)C(=O)/C1=C/c1ccc(-c2ccc3c(c2)C(=O)OC3)o1,i
Cc1ccc2c(c1)c1c3n2CCN(CCC#N)C3CCC1 (stereo not given),i
CCOC(=O)C1(CCCc2ccccc2)CCN(C(=O)Nc2cccc(C)c2C)CC1,i
O=C(c1cccc2c1-c1ccccc1/C2=N\O)N1CCCCC1,i
COc1ccc(C2=Nc3ccccc3N=C(c3cc(OC)ccc3O)C2)cc1,i
O=C(C1CC1)N1CCc2cc(S(=O)(=O)NCc3ccc(F)cc3)ccc21,i
SMILES,ST2 IL33 inh
CC(=O)NC(=O)c1cc2ccccc2oc1=Nc1ccc(F)cc1,i
COc1ccc(N2C(=O)CC(N3CCN(C/C=C/c4ccccc4)CC3)C2=O)cc1 (stereo not given),i
COc1ccc(CNc2ccc3c(c2)ncn3C(C)(C)C)cc1OC,i
O=C(O)CNC(=O)/C(=C/c1ccc2c(c1)OCO2)NC(=O)c1ccccc1Cl,i
Cc1ccc(NC(=O)C(NS(=O)(=O)c2ccc3c(c2)oc(=O)n3C)C(C)C)cc1 (stereo not given),i
Cc1cc(=O)[nH]c(SCC(=O)Nc2cccc(F)c2)n1,i
O=[N+]([O-])c1cccc(C=Nc2ccc(-c3nc4ncccc4o3)cc2)c1O,i
COc1ccc(S(=O)(=O)NC[C@H]2O[C@@H](CO)[C@@H](O)[C@H]2N2CCN(c3ccccc3OC)CC2)cc1,i
CC1=NN(c2cccc(Br)c2)C(=O)/C1=C\c1ccc(-c2cccc([N+](=O)[O-])c2)o1,i
COc1ccc(N2C(=O)c3ccc(Oc4cccc(N)c4)cc3C2=O)cc1,i
CN(C)c1ccc(/C=C(\C#N)c2ccc([N+](=O)[O-])cc2)cc1,i
N#C/C(=C/c1ccccc1Cl)c1nc(-c2ccccc2)cs1,65%*
Cc1ccc(NC2=C(NCCO)C(=O)c3ccccc3C2=O)cc1,51%*
CN(C(=O)c1cncc(Br)c1)C1CCCCC1,i
CN1CCN(CCOCCOc2ccc(Cl)c(Cl)c2)CC1,i
Cc1ccccc1Cn1c(NCc2ccccc2)nc2c1c(=O)n(C)c(=O)n2C,i
COc1ccc(Cn2c(Cc3ccncc3)n[nH]c2=O)cc1,i
COc1cc(/C=C2\C(=O)N(c3ccc(Cl)c(C(=O)O)c3)N=C2C)cc([N+](=O)[O-])c1O,80%*
CCCN(CCC)CCNC(=O)c1cc(-c2cccs2)nc2ccccc12,i
O=C(NCCCN1CCCC1)c1cc2cc3ccc(Cl)cc3nc2o1,i
Nc1ccc(CCc2nc3ccc(N)cc3[nH]2)cc1,i
COc1cc(/C=C2/SC(=Nc3ccccc3)NC2=O)ccc1O,38%*
COc1ccc(-c2csc(/C(C#N)=C/c3cccc(F)c3)n2)cc1,43%*
COc1ccccc1/C=C/C1=NC(=C\c2ccccc2[N+](=O)[O-])/C(=O)O1,i
Cc1cccc(Cn2cnc3sc(C)c(C)c3c2=O)c1,i
O=C(Nc1ccc(F)cc1)c1cc2cc3ccc(Cl)cc3nc2o1,37%*!
CCCCOc1ccc(C(=O)NCCC(=O)O)cc1,i
CN1C(=O)C(O)(C2CCc3ccccc3C2=O)c2ccccc21 (stereo not given),i
